From the supplement of paper PMC10981050
Several values for one entry are separate records, joined by “and”; a condition that tells them apart may be missing. Equal entries are not always repeated. Structures can show the parent of a compound that is named as a salt.

How the values were obtained:
Test in all cases: cell viability relative to vehicle control; higher = less cytotoxic
Settings in all cases: 10 µM
K562 = system: K562
How it was run: (§1)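 CRISPR-edited mutant clones and isogenic wild-type clones from four leukaemia lines were screened against Selleck bioactive, kinase and epigenetic probe libraries, with identity-inconsistent compounds excluded. Each compound was acoustically dispensed at a single 10 µM dose into 384-well plates holding 2000 cells in 50 µL medium per well. After 48 h the supernatant was removed and CellTiter-Glo luminescence was read. Viability was expressed as percent of the on-plate vehicle control and analysed in Genedata Screener.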

MARIMO = system: MARIMO
How it was run: as §1

MOLM14 = system: MOLM14
How it was run: as §1

OCI-AML2 = system: OCI-AML2
How it was run: as §1

| Compound | cell viability (K562; SRSF2 genotype: SRSF2 P95H/wt) | cell viability (K562; SRSF2 genotype: SRSF2 wt/wt) [%] | cell viability (MARIMO; SRSF2 genotype: SRSF2 P95H/wt) [%] | cell viability (MARIMO; SRSF2 genotype: SRSF2 wt/wt) [%] | cell viability (MOLM14; SRSF2 genotype: SRSF2 P95H/wt) [%] | cell viability (MOLM14; SRSF2 genotype: SRSF2 wt/wt) [%] | cell viability (OCI-AML2; SRSF2 genotype: P95H/wt) [%] | cell viability (OCI-AML2; SRSF2 genotype: wt/wt) [%] |
| --- | --- | --- | --- | --- | --- | --- | --- | --- |
| CCNC(=O)C[C@@H]1N=C(c2ccc(Cl)cc2)c2cc(OC)ccc2-n2c(C)nnc21 | 72.5% and 71.1% | 73.3 | 38.9 | 41.3 | 30 | 28.7 | 24.7 | 37.5 |
| CC(C)N(CCC(C(N)=O)(c1ccccc1)c1ccccn1)C(C)C (stereo not given) [disopyramide phosphate] | 98.9% and 108% | 106 | 104 | 109 | 104 | 104 | 107 | 96.2 |
| CC(C)(C)c1cc(C=C(C#N)C#N)cc(Br)c1O | 84.3% and 86.2% | 78 | 94.2 | 99.3 | 93.5 | 100 | 80.5 | 89.6 |
| CCN(CC)C(=O)c1ccc(C2=CC3(CCNCC3)Oc3cccc(O)c32)cc1 | 93.6% and 101% | 92.9 | 88.9 | 98.2 | 97.5 | 93.4 | 97.3 | 89 |
| Cc1cccc(C(C)c2c[nH]cn2)c1C (stereo not given) [Medetomidine HCl] | 97.2% and 99.8% | 95.1 | 95.1 | 107 | 101 | 102 | 97 | 113 |
| CC(=O)O[C@H]1[C@H]2[C@@H](OC(=O)Cc3ccccc3)[C@@H](C)C[C@]2(OC(C)=O)C(=O)/C(C)=C/[C@@H]2[C@H](CC[C@@]13CO3)C2(C)C [Euphorbiasteroid] | 63.8% and 85.5% | 84.1 | 111 | 27.6 | 46.1 | 30.6 | 27.2 | 22.4 |
| O=P1(N(CCCl)CCCl)NCCCO1 (stereo not given) [Cyclophosphamide monohydrate] | 105% and 103% | 108 | 94.6 | 106 | 99.2 | 102 | 100 | 106 |
| Cc1cccc(C)c1NC1=NCCCS1 [Xylazine HCl] | 101% and 85.1% | 82.8 | 85.1 | 96.8 | 90.4 | 91.5 | 89.1 | 93.1 |
| CCC(C)C(=O)O[C@@H]1[C@@H](OC(C)=O)[C@]2(C)[C@H](C(C)=O)CC[C@@]23O[C@]32CC[C@H]3C[C@@H](O[C@H]4C[C@@H](OC)[C@H](O[C@@H]5O[C@H](C)[C@@H](O)[C@@H](OC)[C@H]5O)[C@@H](C)O4)CC[C@]3(C)[C@@H]12 (stereo not given in full) [Tenacissoside H] | 89.8% and 95.2% | 97.7 | 96.9 | 93.2 | 94.6 | 93.4 | 98.9 | 96.7 |
| Cc1c(Cl)c(OCC(=O)N2CCN(C)CC2)nc2sc(C(=O)NC3CC3)c(N)c12 | 80.2% and 60.3% | 66 | 40.5 | 30.8 | 81.9 | 51 | 27.8 | 33.5 |
